Rows were chosen to be rich in hits. Some 21% of all compounds tested hit in one or more screens of this group.
NS1 function inh – blocks influenza NS1 protein function. AID 2326. 270,000 compounds, 0.4% hits. Potency, µM (top dose mostly 46.1 µM); calls by dose curve; further: actives are rising curves; nearly all actives have a fitted effect of over 50% in size
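S. cerevisiae expressing influenza A NS1, grown in glucose, washed, then diluted 1:100 into pH 6.0 -URA galactose medium with 23 nl compound. Growth recovery read as OD600; NS1-free strain serves as control.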
Pf growth 48h – inhibits P. falciparum growth in the first generation, 48 h | 310,000 compounds, 5.9% hits | AID 504832 | Potency, µM (doses to about 28.7 µM), actives largely listed as inhibitors | P. falciparum luciferase growth in erythrocytes, 48 h
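Cell-based growth assay: transgenic P. falciparum expressing firefly luciferase, cultured in red cells within RPMI 1640 containing 0.5% w/v Albumax, 24 mM bicarbonate and gentamycin. A drop in luciferase activity indicates inhibition.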
Pf growth 96h – P. falciparum growth inhibition at 96 hour, primary screen for plastid delayed-death inhibitors. Potency, µM (highest dose often 28.7 µM), actives largely listed as inhibitors. 320,000 compounds, 6.9% hits. P. falciparum luciferase reporter growth, 96 h
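Two-generation exposure (96 h) targets delayed-death phenotype. Reporter parasites carrying integrated firefly luciferase, in red cells at 2% hematocrit and 0.05% parasitemia final, kept at 37 C, 5% CO2; luminescence loss indicates inhibition.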
CHX counter – counter-screen hit for Shiga toxin inhibitors, cycloheximide; cell reporter, cycloheximide protein synthesis inhibition counterscreen; max response, %; 300,000 compounds, 12% hits; in the data active means max response mostly above about 13%, no sharp cut-off; inactive means mostly below about 14%; further: read at 38.3 µM for the half of the compounds with a filed dose
FBPA Giardia inh – blocks Giardia fructose-bisphosphate aldolase activity; AID 2451; A8B2U2; purified Giardia FBPA; 290,000 compounds, 0.71% hits; Potency, µM (titrated, usually from 59.6 µM), usual class: inhibitors; further: nearly all actives have a fitted effect of over 55% in size
Target sequence (A8B2U2 whole entry, looked up): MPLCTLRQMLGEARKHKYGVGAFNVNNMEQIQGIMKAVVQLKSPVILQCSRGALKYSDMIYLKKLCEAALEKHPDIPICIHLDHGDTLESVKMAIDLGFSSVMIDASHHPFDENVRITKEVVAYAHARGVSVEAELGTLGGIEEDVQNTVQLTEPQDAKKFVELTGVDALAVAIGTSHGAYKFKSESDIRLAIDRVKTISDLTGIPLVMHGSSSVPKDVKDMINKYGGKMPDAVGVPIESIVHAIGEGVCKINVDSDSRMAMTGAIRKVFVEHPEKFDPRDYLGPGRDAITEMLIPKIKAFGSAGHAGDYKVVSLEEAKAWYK
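Giardia FBPA (40 nM reagent) was preincubated 10 min at RT with compound (up to 57.5 uM final), then substrate plus GAPDH/TPI/NAD/arsenate coupling system with diaphorase/resazurin was added; resorufin fluorescence (525/598 nm) was read after 20 min.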
Shiga inhibitor – inhibitors of Shiga toxin in Vero cells | Vero cells, Shiga toxin protein synthesis inhibition reporter | inhibition, % at 38.7 µM | 290,000 compounds, 9.2% hits; in the data active means inhibition mostly above about 28%, no sharp cut-off; inactive means mostly below about 43%
A number is an active result; i = inactive; ? = inconclusive; nt = no result given; [ ] = dose if it differs, or a comment. Unless noted, the call rests on the fitted dose curve; in most records, active means well fitted curve in the direction sought with a large enough effect; inconclusive means small, poorly fitted or top-dose-only effect, or another doubt; inactive means no such curve, though single readings can be large; an effect the other way counts as inactive or inconclusive.

SMILES	NS1 function inh	Pf growth 48h	Pf growth 96h	CHX counter	FBPA Giardia inh	Shiga inhibitor
Cc1ccnc(NC(=O)COc2ccccc2[N+](=O)[O-])c1	nt	i	i	40	i	140
COc1ccccc1OC(=O)c1ccc(SC)cc1OC	i	i	nt	14	i	i
CN(C)c1nc(NCc2ccccc2)nc(SCC(=O)Nc2ccc(Cl)c(Cl)c2)n1	i	10µM	12µM	i	i	i
C=CCOc1ccc(/C=N/NC(=O)C(=O)Nc2ccccn2)cc1OC	i	i	4.1µM	12	i	i
Cc1c(Cl)cnc(NC(=O)COC(=O)[C@H](C)NC(=O)c2ccccc2)c1Cl	nt	i	i	nt	nt	nt
CCn1cc(C(=O)N[C@@H](C)C(=O)NCCCO)c(=O)c2cc3c(cc21)OCO3	i	i	i	i	i	i
CCOC(=O)C1CCN(CC(O)COc2ccc(S(=O)(=O)N3CCCC3)cc2[N+](=O)[O-])CC1 (stereo not drawn)	nt	8.28µM	?	nt	nt	nt
O=C(CCn1nc(-c2ccccc2)c2ccccc2c1=O)NN1CCOCC1	i	i	i	i	i	i
CC(NC(=O)C(C)N1CCN(Cc2ccccc2)CC1)c1ccc(F)cc1 (stereo not drawn)	i	i	i	i	i	i
COC(=O)CSc1nnc(CSc2nc(C)cc(C)n2)n1Cc1ccco1	i	i	nt	i	i	i
CCn1c(SCc2ccc([N+](=O)[O-])cc2)nnc1C(C)NC(=O)c1ccc(C)cc1 (stereo not drawn)	i	i	10µM	i	i	i
CC(C)COc1cccc(-c2cc(C(=O)N/N=C/c3ccncc3)c3ccccc3n2)c1	i	?	?	i	nt	i
CC(Sc1ncn[nH]1)C(=O)Nc1cc(C(F)(F)F)ccc1Cl (stereo not drawn)	nt	i	i	nt	nt	nt
COc1ccc(O)c(-c2cc(-c3cccc(Br)c3)n[nH]2)c1	i	nt	?	32	i	29
COc1ccc(/C=N/Nc2cc(C)nc(-n3nc(C)cc3C)n2)cc1	i	1.5µM	?	i	i	i
O=C(COc1ccc(S(=O)(=O)N2CCOCC2)cc1)NC1CC1	i	i	?	i	i	i
C[C@H](O)Cn1cnc2c1c(=O)n(C)c(=O)n2C	nt	i	i	nt	i	nt
CCOc1ccc(C(=O)Nc2ccc3c(c2)OCCO3)cc1	i	i	i	34	i	49
CN(C(=O)c1cccc(N2C(=O)C3CC=CCC3C2=O)c1)C1CCCCC1 (stereo not drawn)	i	?	10µM	i	i	i
O=C(NNS(=O)(=O)c1ccc(F)cc1)c1ccc2c(c1)OCO2	i	i	i	i	i	i
Nc1ccc(S(=O)(=O)NC(Cc2ccccc2)C(=O)O)cc1 (stereo not drawn)	i	i	i	i	i	i
O=C(CN1CCOCC1)Nc1ccc(Cl)cn1	i	?	i	i	i	i
Cc1c(C)c2ccc(OCC(=O)NCCN3CCOCC3)c(C)c2oc1=O	i	i	i	i	i	i
CCNS(=O)(=O)c1ccc(NC(=S)N2CCc3ccccc32)cc1	i	i	i	i	i	i
COc1cc(-c2nc(-c3cccc(C)c3)no2)cc(OC)c1OC	i	i	nt	15.6	i	33.4
SMILES	NS1 function inh	Pf growth 48h	Pf growth 96h	CHX counter	FBPA Giardia inh	Shiga inhibitor
COc1cc(OC)cc(C(=O)Nc2ccc(C(=O)c3ccncc3)cc2)c1	i	i	?	i	i	i
C=CCOC(=O)C1=C(C)NC(SCC(=O)Nc2ccccc2)=C(C#N)C1c1ccco1 (stereo not drawn)	?	9.3µM	?	i	i	i
COc1ccc(CNC(=O)c2c(C)nc3ccccn23)cc1	i	i	?	i	i	i
CCOc1nc2cnccc2n(CC(=O)Nc2ccccc2C(=O)OC)c1=O	i	i	?	i	nt	i
CCOc1ccc2nc(NC(=O)C3=NNC(=O)CC3)sc2c1	nt	i	i	17.2	i	i
C/C(CCS(=O)(=O)c1ccccc1)=N/O	nt	i	i	i	i	i
O=C(O)C1C(C(=O)O)C(C(=O)O)C1C(=O)O (stereo not drawn)	i	nt	nt	nt	nt	nt
O=C(O)c1cnn(-c2nc(-c3ccc(Br)cc3)cs2)c1C(F)(F)F	i	i	i	45	i	53
Nc1nc(N)nc(-c2ccc(Cl)cc2)n1	i	nt	i	28.9	i	i
CN1CCN(c2ccc(Cl)cc2NC(=O)/C=C/c2cccc(F)c2)CC1	i	9.28µM	?	i	i	i
CCOC(=O)C1(Cc2cccc(OC)c2)CCCN(C(=O)CNC(C)=O)C1 (stereo not drawn)	i	i	i	38	i	nt
Cc1c(Cl)cccc1Nc1nc(N)nc(CSC(=S)N2CCOCC2)n1	nt	i	?	39	i	i
Cc1cccc(C)c1NC(=O)/C(=C/c1ccco1)c1ccccc1	i	nt	10.4µM	i	i	i
CC1CCCCC1NC(=O)Cn1cccc1C(=O)c1ccccc1 (stereo not drawn)	i	i	i	15	nt	i
CC(C)C(CCNC(=O)CC(Cc1ccccc1)c1ccco1)c1ccco1 (stereo not drawn)	i	?	13µM	22	i	i
Cc1cc([N+](=O)[O-])nn1CC(=O)N1CCN(Cc2ccccc2)CC1	nt	?	10µM	i	i	i
O=C(NCc1ccc(F)cc1)c1ccncc1	i	i	6.6µM	i	i	i
O=C1NN=C(c2ccccc2)CC1c1ccc(Cl)cc1Cl (stereo not drawn)	nt	i	?	i	i	i
O=C(O)C[C@H](Cc1ccc2c(c1)OCO2)C(=O)O	i	nt	nt	nt	nt	nt
CC(C)NC(=O)C1CCN(C2CCN(Cc3ccc4cccc(F)c4n3)CC2)CC1	i	i	i	i	i	i
N#Cc1c(N)oc(-c2cccs2)c1-c1cccs1	i	9.3µM	13µM	i	?	i
COc1ccccc1C(=O)Nc1cccc(N(C)S(C)(=O)=O)c1	i	i	i	i	i	i
Oc1cccc(Nc2ncnc3ccccc23)c1	i	i	i	i	i	i
Cc1cc(OCC(=O)Nc2ccncc2)cc(C)c1Cl	i	i	i	i	i	i
Clc1ccc(OCc2cc(-c3ccccc3)no2)c(Cl)c1	i	i	i	40	i	69
SMILES	NS1 function inh	Pf growth 48h	Pf growth 96h	CHX counter	FBPA Giardia inh	Shiga inhibitor
CN(C)c1ccc(/C=N/NC(=O)CCCO)cc1	nt	i	i	41	i	63
O=S1(=O)C=C(SCc2ccc(F)cc2)Nc2ccccc21	i	?	i[1.15 µM]	i	i	i
CCn1c(C)nc2cc(C(=O)NNC(=S)Nc3ccc(Cl)cc3Cl)ccc21	i	i	?	16	?	i
COc1cccc(/C=C/C(=O)N2CCN(c3n[nH]c(=O)[nH]c3=O)CC2)c1OC	nt	i	i	i	i	i
CCCCN(CCCC)CC(O)COc1ccc(Br)cc1 (stereo not drawn)	i	3.7µM	3.3µM	i	?	i
CC(C)c1ccc(C(C)NCCS(=O)(=O)c2ccc(Cl)cc2)cc1 (stereo not drawn)	i	i	i	i	nt	i
CCn1c(COc2ccc3c(c2)CCCC3)nnc1SCC(=O)Nc1nccs1	i	i	i	i	i	i
O=C(CSc1nnc(-c2cccs2)o1)N1CCc2ccccc21	i	i	i	i	i	i

High-throughput results (PubChem BioAssay)
